# Source: PubChem BioAssay (NCATS)
# Results filed as inconclusive are left out. A call without a number means that no potency is given here. Calls of active or inactive are those of the source. The call rests on the fitted dose curve; in most records, active means well fitted inhibition curve with a large enough effect; inconclusive means small, poorly fitted or top-dose-only effect; inactive means flat fitted curve, though single readings scatter.
# Test system: ATS189
# Test: qHTS profiling for inhibitors of Plasmodium falciparum proliferation (AID 504749); further: nearly all actives have a fitted effect of over 60% in size
# Settings: P. falciparum in erythrocytes, SYBR Green DNA, 72 h; series mostly up to 28.7 µM
# Procedure, shortened: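 SYBR Green fluorescence (ex 485 nm, em 535 nm) reports parasite DNA after 72 h compound exposure of infected red cells at 0.3% parasitemia, 2.5% hematocrit; signal normalized to 0.29 uM artemisinin and vehicle wells.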
# Potency means the concentration at half of the fitted maximal effect.
row,Structure (SMILES),Potency
1,C[C@H](N)Cc1ccccc1,inactive
2,C[C@]12C=CC(=O)C=C1CC[C@@H]1C2CC[C@]2(C)OC(=O)CCC12 (some centres not stated),inactive
3,OCC(O)[C@H]1O[C@@H]2O[C@H](C(Cl)(Cl)Cl)O[C@@H]2[C@H]1O (some centres not stated),inactive
4,CC1(C)[C@@H](C=C(Cl)Cl)[C@@H]1C(=O)OCc1c(F)c(F)cc(F)c1F,inactive
5,CC1(C)S[C@@H]2[C@H](N)C(=O)N2C1C(=O)O (some centres not stated),inactive
6,C=C1Nc2ccccc2C(=O)N1c1ccccc1C,inactive
7,CC1OC(O[C@H]2C[C@@H](O)[C@]3(CO)[C@@H]4C(CC[C@]3(O)C2)[C@@]2(O)CC[C@H](C3=CC(=O)OC3)[C@@]2(C)C[C@H]4O)C(O)C(O)C1O (some centres not stated),inactive
8,O=[N+]([O-])OC1CO[C@H]2C(O[N+](=O)[O-])COC12 (some centres not stated),inactive
9,CCOC(=O)/C=C(C)/C=C/CC(C)CCCC(C)C (configuration not stated),inactive
10,[S]=[Sb][S][Sb]=[S],inactive
11,CN1C2CCC1C(C(=O)O)C(OC(=O)c1ccccc1)C2 (configuration not stated),inactive
12,C[C@@H]1CC[C@H]2[C@@H](C)C(=O)O[C@@H]3OC4(C)CC[C@@H]1C32OO4 (some centres not stated),8.9 nM (active)
13,Cc1ccc2c(c1)[C@@H]1CN(C)CC[C@H]1N2,inactive
14,Nc1nc(O)c(-c2ccccc2)o1,inactive
15,C=CC[N+]1(C)CCC23c4c5ccc(O)c4O[C@H]2C(=O)CC[C@@]3(O)C1C5 (some centres not stated),inactive
16,OC[C@@H](O)[C@H]1O[C@@H]2OC(C(Cl)(Cl)Cl)O[C@H]2[C@H]1O (some centres not stated),inactive
17,CCCCCCC(=O)O[C@H]1CC[C@H]2[C@@H]3CCC4CC(=O)C=C(C)[C@]4(C)[C@H]3CC[C@]12C (some centres not stated),inactive
